The results in this text go back to PubChem BioAssay AID898 (University of Pittsburgh Molecular Library Screening Center, 2007).

In all, about 140,000 compounds went through this assay and about 220 (0.16%) were called active. For the sample, actives were picked, then their nearest neighbours and some compounds at random. Values without a mark were called inactive. No stated cut-off is given here; in the data, active means inhibition above about 50%; inactive means the rest.

This test concerns YopH tyrosine phosphatase [Yersinia enterocolitica]. As to the kind of experiment: inhibition of Yersinia YopH phosphatase – biochemical, fluorescence Ex485/Em525, primary screen (AID 898). The following applies: stronger effect = higher value, concentration not given here.
For `Cc1ccc(CCCOC(=O)C[N+]2(C)CCCC2)cc1`, the inhibition – broadly, the drop in the measured response relative to a control, in per cent – was -21.4%.
The figure for `CCN(CC)S(=O)(=O)c1ccc(C)c(NC(=O)COc2ccc(Br)cc2Cl)c1` is -2.1%; for `Cc1cc(C)c(C2C3=C(Nc4c2c(C)nn4-c2ccccn2)c2ccccc2C3=O)c(C)c1` (centres undefined) it is -0.15%; for `CCNC(=S)N(CCc1c(C)[nH]c2ccc(C)cc12)Cc1ccco1` it is -11.6%.
For `COc1cc(/C=N/NC(=O)c2ccccc2)ccc1OS(=O)(=O)c1ccccc1`, the inhibition is -12.8%.
The value for `CCCOc1ccc(NC(=O)C2OC3OC(C)(C)OC3C3OC(C)(C)OC23)cc1` (centres undefined) was -26.3%; that for `Cc1ccc(C(=O)Oc2coc(CSc3nnc(NC(=O)c4cccs4)s3)cc2=O)cc1C` was 0.04%.
The value for `C/C(=N\NC(=O)CSc1nc2ccccc2c(=O)n1-c1ccccc1C)c1cccs1` was -17%.
For the compound `C=CCn1c(SCC(N)=O)nnc1-c1cc2c(s1)CCC(CC)C2` (centres undefined), the inhibition is -11%.
The figure for `COC(C(=O)Nc1ccc(C(C)=O)cc1)c1ccccc1` (centres undefined) is -28.2%; for `CCCCNC(=O)CCn1c(=O)c2ccccc2n(Cc2cc(C)ccc2C)c1=O` it is -41.6%.
The value for `O=C(c1cccs1)n1nc(NCc2ccccc2)nc1NCc1ccccc1` was -28.9%.
For the compound `CC(C)Nc1nnc(SCC(=O)c2c[nH]c3ccccc23)s1`, the inhibition was -37.7%.
The figure for `CCOC(=O)c1cccnc1NC(=O)c1ccncc1` is -10.3%.
The value for `CCCCN=C1C([N+](=O)[O-])=CC=C2C1=NC1(CCCCC1)N2O` was -23.5%; that for `O=[N+]([O-])c1ccc(N2CCNCC2)cc1NCc1cccnc1` was -24.3%; that for `CN1CCN(c2ccc(NC(=O)c3ccc4c(c3)[nH]c(=O)n4Cc3ccc(F)cc3)cc2)CC1` was -24.8%.
Take `CCN(CC)CCn1c(/N=C/c2cc(Br)ccc2O)nc2ccccc21`: the inhibition was -20.7%.
The value for `S=C(NCCc1ccccc1)NCC1CCCO1` (centres undefined) was -37.5%.
With `O=C(/C=C/NCc1ccc(F)cc1)c1ccccc1`, the inhibition is -30.4%.
The value for `CCC(C)(C(=O)Nc1ccccc1C)N(C(=O)CNC(C)=O)c1ccc(C)cc1` (centres undefined) was -34.2%; that for `COc1ccccc1N1N=C(c2cccs2)CC1c1ccccc1` (centres undefined) was -12.8%.
The value for `Cc1cc([N+](=O)[O-])ccc1NC(=O)C1CCCO1` (centres undefined) was -25.6%; that for `Cc1ccccc1C(OCCN(C)C)C1CCCCC1` (centres undefined) was -18.4%; that for `CSc1c(SCc2ccccc2)cnn(Cc2ccccc2)c1=O` was -31.9%.
For the compound `Cc1cc(N2CCOCC2)nc(-c2ccc(Br)cc2)n1`, the inhibition is 5.67%.
Regarding `Cc1ccc(NC(=O)CN(C)Cc2ccc(F)cc2)c([N+](=O)[O-])c1`, the inhibition is -24.9%.
The value for `CC(C)(C)C(=O)N1CCC[C@@]1(CO)C(=O)O` was -12.8%; that for `COc1ccc(OCCNS(=O)(=O)Cc2ccccc2)cc1` was -30.4%; that for `CCCCCC(=O)Nc1ccc(S(=O)(=O)Nc2ccc(Cl)nn2)cc1` was -13.3%.
As to `CC(=O)c1c(C)[nH]c(C(=O)OCC(=O)Nc2sc3c(c2C#N)CCCC3)c1C`, the inhibition was -24.9%.
For `N#Cc1ccc(C(=O)Nc2nc(-c3cccs3)c(C(=O)C(F)(F)F)s2)cc1`, the inhibition was -10.1%.
The value for `CC(=O)Nc1cccc(/C(C)=N/NC(=O)c2c(-c3ccccc3Cl)noc2C)c1` was -32.1%.
The figure for `Cc1ccc(C(C[N+](=O)[O-])c2c(C)cc3ccccn23)cc1` (centres undefined) is -23.1%.
The figure for `NC1=NC(=O)S/C1=C\c1ccc(O)cc1` is -36.5%; for `O=C(COC(=O)Cc1ccc(Br)cc1)Nc1c(F)c(F)c(F)c(F)c1F` it is -9.87%.
On to `CCc1cccc(CC)c1NC(=O)COc1ccccc1C(=O)c1cc(C#N)c(=O)n(C2CCCCC2)c1`, for which the inhibition was -24.5%.
On to `Cc1c(NC(=S)Nc2ccccc2)c(=O)n(-c2ccccc2)n1C`, for which the inhibition is -29.6%.
In the case of `O=C(Nc1nnc(SCc2ccccc2Cl)s1)c1cccc([N+](=O)[O-])c1`, the inhibition is -19.7%.
Consider `CCOC(=O)CN1C(=O)N[C@@H](c2ccc(Br)cc2)C(C(C)=O)=C1C`, for which the inhibition is -19.8%.
The value for `Cc1ccccc1-n1nc(C)c2c1N=C1C(Cl)=CC(Cl)=CN1C2c1ccc(C(=O)O)cc1` (centres undefined) was -22.9%; that for `COc1ccc(OCC(=O)Nc2cc(C)c(Cl)cc2OC)c([N+](=O)[O-])c1` was -16.9%; that for `CCOC(=O)c1c(C)[nH]c2c1-c1ccccc1C(=O)C2=O` was 78.7% (active).
For the compound `CCN1CCC2(CC1)N=C(c1ccc(F)cc1)C(=S)N2C(=O)c1ccc(C)cc1`, the inhibition was 77.9% (active).
For the compound `Cc1cc(C)cc(C(=O)NC(=S)Nc2ccc3[nH]c(=O)[nH]c3c2)c1`, the inhibition is -11.9%.
The value for `COc1ccc2c(c1)CC[C@@H]1[C@@H]2CC[C@]2(C)C(=O)CC[C@@H]12` was -40.8%; that for `COC(=O)Cc1csc(/N=C/c2c(O)n(-c3cccc(C(F)(F)F)c3)c(=O)c3ccccc23)n1` was -22.8%; that for `COc1ccc(Br)cc1CN(C)CC(=O)Nc1cc(Cl)cc(Cl)c1` was -5.01%.
On to `N#C/C(=C(/O)Cc1cccc2ccccc12)c1nc2ccccc2s1`, for which the inhibition is -11%.
Take `COC(=O)c1ccccc1NS(=O)(=O)c1ccc2[nH]c(=O)[nH]c2c1`: the inhibition is -13.2%.
With `C=CCNC(=S)NNC(=O)COc1c(Cl)cc(Cl)cc1Cl`, the inhibition is -25.1%.
As to `CCCN1C(=O)C(Cc2nc3ccccc3c(=O)n2-c2ccccc2)c2cc(C)ccc21` (centres undefined), the inhibition is -10.9%.
The figure for `CN1CCN(c2ccc(S(=O)(=O)N3CCCCC3)cc2NC(=O)Cc2ccccc2F)CC1` is -23.6%; for `CCOC(=O)c1c(C)[nH]c(=S)c(C#N)c1-c1ccccc1` it is -37.4%.
In the case of `CCCCC(CC(C)O)c1n[nH]c(=S)n1-c1ccccc1` (centres undefined), the inhibition was -33.5%.
`C/C(=N\NC(=O)c1ccc(CSc2nc(C)cc(C)n2)cc1)C1CCCCC1`: the inhibition was -27.2%.
As for `CCOc1cccc2c1OC1(CCCCC1)N1N=C(c3cccnc3)CC21` (centres undefined), the inhibition was -19.2%.
For the compound `CC(=O)Nc1ccc(C(=O)OCC(=O)Nc2ccc([N+](=O)[O-])cc2C(F)(F)F)cc1`, the inhibition was -15.8%.
For the compound `Cc1ccc(O)c(-c2cc(C(=O)Nc3c(C)n(C)n(-c4ccccc4)c3=O)[nH]n2)c1`, the inhibition is -27%.
